Experiment: High-throughput drug toxicity screening in the BPDCN cell line Gen2.2 (AID 1224824)
Conditions: Gen2.2 BPDCN cells; at 45.8 µM (top of the series) unless noted
Text: Blastic plasmacytoid dendritic cell neoplasm (BPDCN) is a rare, aggressive and largely incurable hematologic malignancy originating from plasmacytoid dendritic cells (pDCs). Although an initial response to chemotherapy is common, BPDCN prognosis is extremely poor and most patients relapse with drug-resistant disease leading to a median overall survival of ~1 year after diagnosis. To explore novel potential therapeutic strategies in BPDCN, we performed a high-throughput drug toxicity screening in BPDCN cell liens, using of a library of 1,912 small molecules, enriched for compounds that are either approved or in early stages of development for cancer therapy.
A total of 500 exponentially growing Gen2.2 cells were seeded per well in 5 uL of media (RPMI + Glutamine, without phenol red plus10% FBS and 1X Pen/Strep) into 1536-well solid white high base tissue culture treated Greiner One Bio Plates (789173-F), using a multidrop combi dispenser and a small sterile cassette. Compounds and controls totaling 23nL per well (negative control DMSO and positive control 9.2 uM Bortezomib-final) were immediately added to the plates using a 1536 head pin tool from Kalypsys. The plates were then covered with stainless steel gasket lids from Kalypsys and incubated for 48 hours at 37C under 95% relative humidity with 5% CO2. After 48 hours, the plates were removed and allowed to reach room temperature before 3 uL of Cell Titer Glo reagent (Promega) were added using an Aurora Flying Reagent Dispenser Bioraptor. The plates were then spun at 1000 rpms to remove bubbles and incubated for 15 minutes at room temperature before reading on a ViewLux using a luminescent filter with a 10 second exposure. The relative luciferase units were used to calculated percent activity using DMSO as 100% and Bortezomib as 0%.

Compound	cell viability, % of control (lower = more cytotoxic)
CCC1(c2ccc(N)cc2)CCC(=O)NC1=O (stereo not drawn)	153%
CC(C)c1cccc(C(C)C)c1O	123%
O=P1(N(CCCl)CCCl)NCCCO1 (stereo not drawn)	17%
COc1cc(OC)c(OC)cc1C=O	98.9%
C[C@]12CC[C@H]3[C@@H](CC[C@@]45O[C@H]4C(O)=C(C#N)C[C@]35C)[C@H]1CC[C@H]2O	28.9%
CC(C)C[C@H](CN)CC(=O)O	401%
C[C@]12CCC(=O)C=C1CC[C@@H]1[C@H]3CC[C@](C)(O)[C@@]3(C)CC[C@@H]12	95.2% [at 92.2 µM]
CN1C(=O)COc2c(C(=O)NC3CN4CCC3CC4)cc(Cl)cc21 (stereo not drawn)	212%
C[C@](O)(CS(=O)(=O)c1ccc(F)cc1)C(=O)Nc1ccc(C#N)c(C(F)(F)F)c1	14%
CN1C(=O)CCS(=O)(=O)C1c1ccc(Cl)cc1 (stereo not drawn)	143%
O=C(O)CCCc1ccc(N(CCCl)CCCl)cc1	84.6%
CC(NC(C)(C)C)C(=O)c1cccc(Cl)c1 (stereo not drawn)	145%
C[C@]12CC[C@@H]3c4ccc(OC(=O)N(CCCl)CCCl)cc4CC[C@H]3[C@@H]1CC[C@@H]2OP(=O)(O)O	99.3%
